Cycloheximide cs – Cycloheximide Counterscreen for Small Molecule Inhibitors of Shiga Toxin. AID 2314, 2010. max response, %. cell reporter, cycloheximide protein synthesis inhibition counterscreen. 300,000 compounds, 12% hits; in the data active means max response mostly above about 13%, no sharp cut-off; inactive means mostly below about 14%; further: read at 38.3 µM for the half of the compounds with a filed dose
Pf growth 48h – Primary qHTS for delayed death inhibitors of the malarial parasite plastid, 48 hour incubation. P. falciparum luciferase growth in erythrocytes, 48 h. Potency, µM (series often up to 28.7 µM), actives largely listed as inhibitors. 310,000 compounds, 5.9% hits. AID 504832, 2011
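Luciferase-expressing parasites in RBCs, 2% Hct / 0.1% parasitemia final; RPMI 1640 + 0.5% Albumax; 37 C, 5% CO2, one generation; luminescence read-out, lower signal = inhibition.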
Shiga inhibitor – A qHTS for Small Molecule Inhibitors of Shiga Toxin; Vero cells, Shiga toxin protein synthesis inhibition reporter; inhibition, % at 38.7 µM; 290,000 compounds, 9.2% hits; in the data active means inhibition mostly above about 28%, no sharp cut-off; inactive means mostly below about 43%
Pf growth 96h – Primary qHTS for delayed death inhibitors of the malarial parasite plastid, 96 hour incubation | AID 504834, 2011 | P. falciparum luciferase reporter growth, 96 h | Potency, µM (top dose mostly 28.7 µM), most hits filed as inhibitors | 320,000 compounds, 6.9% hits
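Readout is luminescence from an integrated firefly luciferase in P. falciparum. Red cells, 2% hematocrit and 0.05% parasitemia final, were cultured with compound through two parasite generations (96 hours) at 37 C, 5% CO2.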
Hits are given with their value; . = inactive; ? = inconclusive; / = no result shown; + = active, no number; [ ] = another dose, or the depositor's remark. Only some compounds are listed: those with a hit (about 21% of all), similar ones and a draw of the others. Unless noted, the call rests on the fitted dose curve; in most records, active means well fitted inhibition curve with a large enough effect; inconclusive means small, poorly fitted or top-dose-only effect, or another doubt; inactive means no such curve, though single readings can be large or run the other way.

SMILES | Cycloheximide cs | Pf growth 48h | Shiga inhibitor | Pf growth 96h
CCOc1ccccc1-n1c(SCC(N)=O)nnc1-c1ccccc1 | . | . | . | /
CCOC(=O)CC1CCCCN1C(=O)c1ccc2oc(CCc3ccccc3)nc2c1 (stereo unspecified) | 17 | . | 34 | ?
Cc1cc(SCc2cccc(Cl)c2)nc(=O)[nH]1 | . | . | . | .
O=C(CSc1ncn[nH]1)NCCc1ccccc1 | . | / | . | .
Cc1ccsc1/C=N/n1cnc2sc(C)c(C)c2c1=O | 16 | . | . | .
C/C(=N\NC(=O)c1ccc(F)cc1)c1ccccn1 | 62 | ? | 97 | .
COc1ccc(OC)c(CC(NC(C)=O)C(=O)NC2CCN(S(=O)(=O)c3ccc(NC(C)=O)cc3)CC2)c1 (stereo unspecified) | . | . | . | .
Cc1c(NC(=O)/C=C/c2cn(-c3ccccc3)nc2-c2ccc(F)cc2)c(=O)n(-c2ccccc2)n1C | . | . | . | 9.28µM
O=C(c1ccc([N+](=O)[O-])cc1)N(Cc1cccs1)C1CCS(=O)(=O)C1 (stereo unspecified) | . | . | . | ?
CCN1C(=C(C#N)C#N)C=Cc2cc(C)ccc21 | . | . | . | ?
Cc1nc2nc(-c3ccccc3)[nH]n2c(=O)c1C | . | . | . | /
CC1(C)CC(=O)c2sc(NC(=O)CN3CCCCC3)nc2C1 | . | . | . | ?
CCCc1ccc(OCc2ccc(C(=O)O)o2)c(OC)c1 | 74 | . | 134 | .
CCOC(=O)c1c(CSc2ccccc2)n(C)c2cc(Br)c(OCC(O)CNC(CO)(CO)CO)cc12 (stereo unspecified) | . | 11.7µM | . | 13.1µM
S=C(NCCc1ccccc1)NCc1cccs1 | 54.4 | . | + | .
COc1ccc(N=C2SCC(c3ccccc3)=NN2C)cc1 | 28.9 | 2.62µM | . | .
CCOC(=O)c1[nH]c2ccccc2c1NC(=O)Nc1ccc(OC)cc1 | 9.9 | . | . | .
O=c1ccc(-c2ccc(S(=O)(=O)Nc3cccc([N+](=O)[O-])c3)s2)n[nH]1 | . | . | . | .
COc1ccc(/C=C(\NC(=O)c2ccc(C)cc2)C(=O)NCCCn2ccnc2)cc1OC | . | . | . | ?
COc1ccc(C2=Nc3ccccc3OC2)cc1 | 46.1 | / | 98.9 | .
CN(C)S(=O)(=O)c1ccc(Cl)c(C(=O)Nc2ccc(S(=O)(=O)N3CCOCC3)cc2)c1 | . | . | . | ?
O=S(=O)(c1ccccc1)N1CCN(c2nc(-c3ccc(F)cc3)nc3cc(Cl)ccc23)CC1 | . | / | . | /
COc1ccc(CCn2c(-c3ccco3)nc3nc4ccccc4nc32)cc1 | . | ? | 43 | .
O=c1c2ccccc2nnn1CSc1nc2ccccc2[nH]1 | 42.6 | . | 76.5 | .
O=C(NNc1c2ccccc2nc2ccccc12)c1cccc(O)c1 | . | 13µM | . | ?
SMILES | Cycloheximide cs | Pf growth 48h | Shiga inhibitor | Pf growth 96h
CCC(=O)N1CCc2cc(S(=O)(=O)CCC(=O)NCc3ccco3)ccc21 | . | . | . | ?
CCCN(CCC)C1=CC(=[N+]2CCCC2)CC(C)(C)C1 | . | 1.5µM | . | 0.33µM
O=C(N/N=C/c1ccc(Br)s1)c1cccs1 | 48 | ? | 80 | .
COc1ccccc1NC(=O)c1sc2ncn(Cc3ccc(C)cc3)c(=O)c2c1C | . | ? | . | ?
CC(OC(=O)CCC(=O)N1CCN(S(=O)(=O)c2ccc3ccccc3c2)CC1)C(=O)NC(N)=O (stereo unspecified) | . | . | . | .
COc1ccc(OCC(=O)NS(=O)(=O)c2ccccc2)cc1 | . | . | . | .
O=C(CSc1ccccn1)Nc1ccc2c(c1)C(=O)c1ccccc1C2=O | 43.1 | . | . | .
COc1cc2c(cc1NC(=O)c1ccc3c(c1)OCO3)oc1ccccc12 | 40.7 | . | 92.1 | .
COc1ccc(NS(=O)(=O)c2ccc(C)c(C(=O)NC3CCN(Cc4ccccc4)CC3)c2)cc1 | . | 10µM | . | 7.4µM
Cc1nc(NC(=O)CN2CCOCC2)sc1-c1ccccc1 | 26 | . | . | .
O=C(CSc1ccc(-c2cccs2)nn1)Nc1ccccc1 | . | . | . | .
CC(C)(C)C(=O)NC(=S)Nc1ccc(Cc2ccncc2)cc1 | . | . | . | ?
CCCn1nnc(NC(=O)c2cccc(OCC)c2)n1 | 45 | . | 130 | /
CCOc1ccccc1CNC(=O)CCNS(=O)(=O)c1ccc2[nH]c(=O)oc2c1 | . | ? | . | ?
N=c1c(C(=O)NCc2ccc(F)cc2)cc2c(=O)n3ccccc3nc2n1Cc1cccnc1 | . | / | . | 5.9µM
Cc1ccc(N2CCN(/N=C/c3ccccc3[N+](=O)[O-])CC2)cc1 | . | . | . | ?
COC(=O)c1cccc(Oc2cccc(C(F)(F)F)c2)n1 | . | . | . | .
COc1ccccc1N1CCN(c2nc(C)cc(C)c2C#N)CC1 | . | . | . | 8.28µM
COc1ccc(C)cc1S(=O)(=O)N1CCN(C(=O)c2ncoc2-c2cccc(F)c2)CC1 | . | . | . | 0.657µM
O=C(Nc1ccc2c(c1)OCO2)c1ccc(NC2CC2)c([N+](=O)[O-])c1 | 26 | . | 102 | .
COc1ccc(/C=C(/C(=O)Nc2ccccc2C(=O)NC(C)C)c2ccccc2)cc1 | . | ? | . | ?
CC1CN(CC(O)COc2ccccc2C(C)(C)C)CC(C)O1 (stereo unspecified) | . | 2.3µM | . | 8.3µM
Nc1ccccc1C(=O)OCC(=O)N1CCc2ccccc21 | 39 | . | 79 | /
CCNC(=O)Nc1ccc(OC)cc1OC | . | . | . | .
COc1ccc(Nc2nc(Nc3ccc(OC)cc3)nc(SC3=NCCS3)n2)cc1 | . | / | . | 11.7µM
SMILES | Cycloheximide cs | Pf growth 48h | Shiga inhibitor | Pf growth 96h
O=C1c2ccccc2CC1(Cc1ccccc1)Cc1ccccc1 | . | 13.1µM | . | ?
CCNC(=S)NNC(=O)c1cc(-c2cccc(C)c2)nc2ccccc12 | 21 | . | . | ?
Cc1ccc(N2CC(C(=O)Nc3nnc(SCc4cccnc4)s3)CC2=O)cc1 (stereo unspecified) | . | . | . | .
Cc1ccc(N(CCC#N)C(=O)CN2C(=O)NC(Cc3ccccc3)C2=O)cc1 (stereo unspecified) | . | . | . | .
Cc1cc(CNC(=O)CCc2nnc(CCCc3ccccc3)o2)nn1C | 37 | . | 33 | ?
CCOc1ccc(OCc2ccc(C(=O)NCc3ccncc3)o2)cc1 | 17 | . | . | .
O=C(CSc1nnc2ccccn12)N1CCc2ccccc21 | 20 | . | 62 | .
CC(C)Oc1cccc(C(=O)N/N=C/c2coc3ccccc3c2=O)c1 | . | . | . | ?

Bioassay records deposited in PubChem by National Center for Advancing Translational Sciences (NCATS).
